Compounds without any hit were thinned out: in the full panel of roughly 83,000, 20% have a hit.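 For each line, cells grew in 96-well plates with the test compound present at a single concentration for 48 hours.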 Unmarked numbers belong to inactive results. The source made the active and inactive calls. The calls were made as follows: active = growth percent below 10; inactive = the rest.
Columns and labels:
Test in all cases: NCI-60 one-dose screen, 48 h (100 = growth as untreated, 0 = no growth, -100 = all killed)
Conditions in all cases: 10 µM unless noted
[1] = test system: NCI-H23 lung
[2] = test system: NCI-H226 lung
[3] = test system: NCI-H322M lung
[4] = test system: HOP-62 NSCLC
[5] = test system: NCI-H460 lung
[6] = test system: HOP-92 NSCLC
[7] = test system: A549/ATCC NSCLC
[8] = test system: 786-0 renal
[9] = test system: COLO 205 colon
[10] = test system: DU-145 prostate
[11] = test system: K-562 leukemia
[12] = test system: MALME-3M melanoma
[13] = test system: MDA-MB-231 breast
[14] = test system: RXF 393 renal
[15] = test system: SF-268 CNS
[16] = test system: SF-295 CNS
[17] = test system: SF-539 CNS
[18] = test system: M14 melanoma
[19] = test system: NCI-H522 lung
[20] = test system: UACC-257 melanoma

## Cc1nn(-c2ccccc2)c2nc3c(nc12)C1=NCCN1C(c1ccc(Cl)cc1)N3 (stereo not drawn)
[1]
  growth: 92.8%
[2]
  growth: 86.2%
[3]
  growth: 77.4%
[4]
  growth: 87.7%
[5]
  growth: 82.9%
[6]
  growth: 30.2%
[7]
  growth: 88.9%
[8]
  growth: 76.6%
[9]
  growth: -82.9% (active)
[10]
  growth: 89.9%
[11]
  growth: 5.26% (active)
[12]
  growth: 7.76% (active)
[13]
  growth: 66.8%
[14]
  growth: 70%
[15]
  growth: 84.9%
[16]
  growth: 94.6%
[17]
  growth: 95.1%

## CC(C)(C)c1cc(C[P+](c2ccccc2)(c2ccccc2)c2ccccc2)cc(C(C)(C)C)c1O
[1]
  growth: -6.21% (active)
[2]
  growth: 32.3%
[3]
  growth: -9.5% (active)
[4]
  growth: 8.73% (active)
[5]
  growth: 3.54% (active)
[6]
  growth: -32.6% (active)
[8]
  growth: 8.5% (active)
[9]
  growth: -92.6% (active)
[10]
  growth: 20.5%
[11]
  growth: 3.48% (active)
[12]
  growth: -18.1% (active)
[13]
  growth: 27.9%
[14]
  growth: 11.7%
[15]
  growth: 19.4%
[16]
  growth: -3.88% (active)
[17]
  growth: 3.24% (active)
[18]
  growth: 11.7%

## N=C(N)c1ccc(-c2ccc(-c3cccs3)s2)cc1F
[1]
  growth: -62.8% (active)
[2]
  growth: -65.6% (active)
[3]
  growth: -92.4% (active)
[4]
  growth: -96.2% (active)
[5]
  growth: -57.4% (active)
[6]
  growth: -62% (active)
[8]
  growth: -86% (active)
[9]
  growth: -87.1% (active)
[10]
  growth: -77.4% (active)
[11]
  growth: -6.25% (active)
[12]
  growth: -73.4% (active)
[13]
  growth: -74.1% (active)
[14]
  growth: -92.6% (active)
[15]
  growth: -77.1% (active)
[16]
  growth: -71.2% (active)
[17]
  growth: -93.9% (active)
[18]
  growth: -78.3% (active)

## COc1cnc2c(c1)C(=O)c1c-2n(CCCN2CCNCC2)c(=O)c2cc(Cl)ccc12
[1]
  growth: -63.2% (active)
[2]
  growth: 18.6%
[3]
  growth: 54.3%
[4]
  growth: -24.4% (active)
[5]
  growth: -81.2% (active)
[19]
  growth: 17.4%
[7]
  growth: -30.9% (active)
[8]
  growth: -81.1% (active)
[9]
  growth: 22.7%
[10]
  growth: -95.8% (active)
[11]
  growth: -75.8% (active)
[12]
  growth: -51.5% (active)
[13]
  growth: -73.1% (active)
[14]
  growth: -1.72% (active)
[15]
  growth: -75.6% (active)
[16]
  growth: 15.5%
[17]
  growth: -93.8% (active)
[20]
  growth: 22.4%
[18]
  growth: -79.5% (active)

## Cc1nc(N)nc2c1CCC(Nc1ccccc1)S2 (stereo not drawn)
[1]
  growth: 104%
[2]
  growth: 99.1%
[3]
  growth: 101%
[4]
  growth: 112%
[5]
  growth: 109%
[19]
  growth: 91%
[7]
  growth: 97.6%
[8]
  growth: 103%
[9]
  growth: 107%
[10]
  growth: 106%
[11]
  growth: 93.4%
[12]
  growth: 96.3%
[13]
  growth: 106%
[14]
  growth: 107%
[15]
  growth: 94.7%
[16]
  growth: 104%
[17]
  growth: 96.7%
[20]
  growth: 101%
[18]
  growth: 108%

## O=C(/C=C/c1cn(-c2ccccc2)nc1-c1ccccc1)OCc1cn(-c2cccc([N+](=O)[O-])c2)nn1
[1]
  growth: 91.4%
[2]
  growth: 97.1%
[3]
  growth: 94.7%
[4]
  growth: 81.7%
[5]
  growth: 93.7%
[19]
  growth: 60.4%
[7]
  growth: 67.8%
[8]
  growth: 91.2%
[9]
  growth: 89.5%
[10]
  growth: 103%
[11]
  growth: 76.2%
[12]
  growth: 97.9%
[13]
  growth: 72.8%
[14]
  growth: 105%
[15]
  growth: 93.3%
[16]
  growth: 97.8%
[17]
  growth: 89.2%
[20]
  growth: 44.9%
[18]
  growth: 91.3%

## COc1cnc2c(c1)C(=O)c1c-2n(CCCNC(C)C)c(=O)c2cc(Cl)ccc12
[1]
  growth: -64.5% (active)
[2]
  growth: 25.5%
[3]
  growth: -35.7% (active)
[4]
  growth: -88.4% (active)
[5]
  growth: -82.9% (active)
[19]
  growth: -79.8% (active)
[7]
  growth: -84% (active)
[8]
  growth: -96.3% (active)
[9]
  growth: -89.8% (active)
[10]
  growth: -78.4% (active)
[11]
  growth: -80% (active)
[12]
  growth: -73.4% (active)
[13]
  growth: -79.7% (active)
[14]
  growth: -77.1% (active)
[15]
  growth: -64.2% (active)
[16]
  growth: -77.3% (active)
[17]
  growth: -97.3% (active)
[20]
  growth: 48.2%
[18]
  growth: -83.4% (active)

## CCCCOc1nc2ccccc2cc1/C=C/c1cc(/C=C/c2cc3ccccc3nc2OCCCC)n(-c2ccccc2)n1
[1]
  growth: 103%
[2]
  growth: 95.5%
[3]
  growth: 94.9%
[4]
  growth: 91.2%
[5]
  growth: 103%
[19]
  growth: 85.8%
[7]
  growth: 102%
[8]
  growth: 107%
[9]
  growth: 99.6%
[10]
  growth: 113%
[11]
  growth: 99%
[12]
  growth: 104%
[13]
  growth: 103%
[14]
  growth: 106%
[15]
  growth: 107%
[16]
  growth: 114%
[17]
  growth: 110%
[20]
  growth: 96.4%
[18]
  growth: 99.7%

## CCCCCCCCCCCCCCCCCC1=NCCN1CCO
[1]
  growth: 77.1%
[2]
  growth: 106%
[3]
  growth: 88.4%
[4]
  growth: 81%
[5]
  growth: 18.7%
[19]
  growth: 80.8%
[7]
  growth: 64.2%
[8]
  growth: 75.6%
[9]
  growth: 84.8%
[10]
  growth: 78.7%
[11]
  growth: 64.6%
[12]
  growth: 129%
[13]
  growth: 58.8%
[14]
  growth: 87.9%
[15]
  growth: 78.4%
[16]
  growth: 90%
[17]
  growth: 78.4%
[20]
  growth: 84.4%
[18]
  growth: 84.1%

## COc1ccc(-n2c(COc3ccc(F)cc3)n[nH]c2=S)cc1
[1]
  growth: 112%
[2]
  growth: 101%
[3]
  growth: 96.8%
[4]
  growth: 105%
[5]
  growth: 110%
[19]
  growth: 90.3%
[7]
  growth: 131%
[8]
  growth: 102%
[9]
  growth: 116%
[10]
  growth: 112%
[11]
  growth: 129%
[12]
  growth: 115%
[13]
  growth: 89.3%
[14]
  growth: 80.3%
[15]
  growth: 97.8%
[16]
  growth: 74.1%
[17]
  growth: 101%
[20]
  growth: 186%
[18]
  growth: 112%

## Cc1c(C(=O)CCl)c(=O)n(-c2ccccc2)n1C
[1]
  growth: 72.7%
[2]
  growth: 104%
[3]
  growth: 101%
[4]
  growth: 105%
[5]
  growth: 81.2%
[19]
  growth: -34.4% (active)
[7]
  growth: 83.5%
[8]
  growth: 88.6%
[9]
  growth: 48.7%
[10]
  growth: 42.4%
[11]
  growth: 53%
[12]
  growth: 48.1%
[13]
  growth: 97.7%
[14]
  growth: 38.7%
[15]
  growth: 84.5%
[16]
  growth: 87.3%
[17]
  growth: 71.7%
[20]
  growth: 52.1%
[18]
  growth: 52.3%

## Cc1cccc(N=NC(=S)NNc2cccc(C)c2)c1
[1]
  growth: 102%
[2]
  growth: 101%
[3]
  growth: 101%
[4]
  growth: 101%
[5]
  growth: 112%
[19]
  growth: 95.4%
[7]
  growth: 105%
[8]
  growth: 111%
[9]
  growth: 116%
[10]
  growth: 122%
[11]
  growth: 105%
[12]
  growth: 108%
[13]
  growth: 93.5%
[14]
  growth: 115%
[15]
  growth: 135%
[16]
  growth: 104%
[17]
  growth: 108%
[20]
  growth: 105%
[18]
  growth: 108%

## CCNCCCn1c2c(c3ccc(Cl)cc3c1=O)C(=O)c1cc(OC)cnc1-2
[1]
  growth: 28.8%
[2]
  growth: -6.31% (active)
[3]
  growth: 45%
[4]
  growth: -18.8% (active)
[5]
  growth: -69.9% (active)
[19]
  growth: -10.2% (active)
[7]
  growth: 25.7%
[8]
  growth: -95.4% (active)
[9]
  growth: 8.78% (active)
[10]
  growth: -97.4% (active)
[11]
  growth: -84.2% (active)
[12]
  growth: 74.2%
[13]
  growth: -72.6% (active)
[14]
  growth: 8.86% (active)
[15]
  growth: -66% (active)
[16]
  growth: 15.5%
[17]
  growth: 12%
[20]
  growth: 65.9%
[18]
  growth: 40%

## COc1cccc(/C=N\Nc2ccc([N+](=O)[O-])cn2)c1O
[1]
  growth: 38%
[2]
  growth: 81.5%
[3]
  growth: 32%
[4]
  growth: 46.4%
[5]
  growth: 18%
[19]
  growth: 12.7%
[7]
  growth: 57%
[8]
  growth: 64.5%
[9]
  growth: 134%
[10]
  growth: 51.6%
[11]
  growth: 44.1%
[12]
  growth: 60.9%
[13]
  growth: 42.4%
[14]
  growth: 72.8%
[15]
  growth: 37.1%
[16]
  growth: 3.86% (active)
[17]
  growth: 50.6%
[20]
  growth: 16.2%
[18]
  growth: 38.8%

## CS(=O)(=O)c1ccc(C(=O)N2N=C(c3ccccc3)CC2c2ccc3c(c2)OCO3)cc1 (stereo not drawn)
[1]
  growth: 101%
[2]
  growth: 88.7%
[3]
  growth: 99.6%
[4]
  growth: 83.1%
[5]
  growth: 98.5%
[19]
  growth: 87.2%
[7]
  growth: 80.2%
[8]
  growth: 90.8%
[9]
  growth: 81.4%
[10]
  growth: 97.4%
[11]
  growth: 59.9%
[12]
  growth: 104%
[13]
  growth: 96.2%
[14]
  growth: 98.4%
[15]
  growth: 95.2%
[16]
  growth: 100%
[17]
  growth: 103%
[20]
  growth: 79.2%
[18]
  growth: 95.7%

## NC(N)=N/N=C/c1cccc(Cl)c1Cl
[1]
  growth: 86.9%
[2]
  growth: 84.8%
[3]
  growth: 96.9%
[4]
  growth: 82.5%
[5]
  growth: 64.2%
[19]
  growth: 80.8%
[7]
  growth: 87.9%
[8]
  growth: 83.6%
[9]
  growth: -33.1% (active)
[10]
  growth: 69.3%
[11]
  growth: 4.22% (active)
[12]
  growth: 94.9%
[13]
  growth: 81.6%
[14]
  growth: 81.3%
[15]
  growth: 69.5%
[16]
  growth: 109%
[17]
  growth: 96.4%
[20]
  growth: 70.1%
[18]
  growth: 62.7%
